This excerpt belongs to a sample that is enriched for the strongest signals.
How the values were obtained:
Experiment in all cases: glycan array binding signal (z-score within array); higher = stronger binding
Conditions in all cases: glycan notation: IUPAC condensed, linker removed
[1] = target: Fuc(a1-2)Gal(b1-3)GlcNAc(b1-3)GalNAc
In short: (§1)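 Glycan array data were curated from 3228 arrays in the Consortium for Functional Glycomics database and kept only where the protein sequence was available. Glycan names were converted to IUPAC-condensed notation, and columns mapping to the same glycan were averaged. The binding signal is a within-array Z-score, averaged across arrays of the same protein sequence at different concentrations or buffers and across linkers. Negative Z-scores can be read as non-binding.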

[2] = target: Fuc(a1-2)Gal(b1-3)[Fuc(a1-4)]GlcNAc
In short: as §1

[3] = target: Fuc(a1-2)Gal(b1-4)GlcNAc(b1-6)GalNAc
In short: as §1

[4] = target: Fuc(a1-2)Gal(b1-4)[Fuc(a1-3)]GlcNAc(b1-3)Gal(b1-4)[Fuc(a1-3)]GlcNAc(b1-3)Gal(b1-4)[Fuc(a1-3)]GlcNAc
In short: as §1

[5] = target: Fuc(a1-2)[Gal(a1-3)]Gal(b1-3)GlcNAc
In short: as §1

[6] = target: Fuc(a1-2)[Gal(a1-3)]Gal(b1-4)GlcNAc
In short: as §1

[7] = target: Fuc(a1-2)[Gal(a1-3)]Gal(b1-4)[Fuc(a1-3)]GlcNAc
In short: as §1

[8] = target: Fuc(a1-2)[GalNAc(a1-3)]Gal(b1-4)GlcNAc(b1-2)Man
In short: as §1

[9] = target: Fuc(a1-2)[GalNAc(b1-3)]Gal
In short: as §1

[10] = target: Fuc(a1-3)[Gal(b1-4)]GlcNAc(b1-3)GalNAc
In short: as §1

Gal(a1-3)Gal(b1-3)GlcNAc = target: Gal(a1-3)Gal(b1-3)GlcNAc
In short: as §1

[11] = target: Gal(a1-3)Gal(b1-4)[Fuc(a1-3)]GlcNAc
In short: as §1

Gal(b1-3)Gal = target: Gal(b1-3)Gal
In short: as §1

Gal(b1-3)GlcNAc = target: Gal(b1-3)GlcNAc
In short: as §1

[12] = target: Gal(b1-3)GlcNAc(b1-3)Gal(b1-4)GlcNAc(b1-2)[Gal(b1-3)GlcNAc(b1-3)Gal(b1-4)GlcNAc(b1-6)]Man(a1-6)[Gal(b1-3)GlcNAc(b1-3)Gal(b1-4)GlcNAc(b1-2)Man(a1-3)]Man(b1-4)GlcNAc(b1-4)[Fuc(a1-6)]GlcNAc
In short: as §1

[13] = target: Gal(b1-3)GlcNAc(b1-3)Gal(b1-4)GlcNAc(b1-6)[Gal(b1-3)GlcNAc(b1-3)]Gal(b1-4)Glc
In short: as §1

Gal(b1-4)Gal = target: Gal(b1-4)Gal
In short: as §1

[14] = target: Gal(b1-4)GlcNAc(b1-2)Man(a1-3)[Gal(b1-4)GlcNAc(b1-2)Man(a1-6)]Man(b1-4)GlcNAc(b1-4)[Fuc(a1-6)]GlcNAc
In short: as §1

[15] = target: Gal(b1-4)GlcNAc(b1-2)Man(a1-3)[Gal(b1-4)GlcNAc(b1-2)Man(a1-6)][GlcNAc(b1-4)]Man(b1-4)GlcNAc(b1-4)[Fuc(a1-6)]GlcNAc
In short: as §1

[16] = target: Gal(b1-4)GlcNAc(b1-2)[Gal(b1-4)GlcNAc(b1-4)]Man(a1-3)[GlcNAc(b1-4)][Gal(b1-4)GlcNAc(b1-2)Man(a1-6)]Man(b1-4)GlcNAc(b1-4)GlcNAc
In short: as §1

[17] = target: Gal(b1-4)GlcNAc(b1-2)[Gal(b1-4)GlcNAc(b1-6)]Man(a1-6)[GlcNAc(b1-4)][Gal(b1-4)GlcNAc(b1-2)[Gal(b1-4)GlcNAc(b1-4)]Man(a1-3)]Man(b1-4)GlcNAc(b1-4)[Fuc(a1-6)]GlcNAc
In short: as §1

[18] = target: Gal(b1-4)GlcNAc(b1-3)Gal(b1-4)GlcNAc(b1-2)Man(a1-3)[Gal(b1-4)GlcNAc(b1-3)Gal(b1-4)GlcNAc(b1-2)Man(a1-6)]Man(b1-4)GlcNAc(b1-4)[Fuc(a1-6)]GlcNAc
In short: as §1

[19] = target: Gal(b1-4)GlcNAc(b1-3)Gal(b1-4)GlcNAc(b1-3)Gal(b1-4)GlcNAc(b1-3)Gal(b1-4)GlcNAc(b1-2)Man(a1-3)[Gal(b1-4)GlcNAc(b1-3)Gal(b1-4)GlcNAc(b1-3)Gal(b1-4)GlcNAc(b1-3)Gal(b1-4)GlcNAc(b1-2)Man(a1-6)]Man(b1-4)GlcNAc(b1-4)GlcNAc
In short: as §1

[20] = target: Gal(b1-4)GlcNAc(b1-3)Gal(b1-4)GlcNAc(b1-3)Gal(b1-4)GlcNAc(b1-3)Gal(b1-4)GlcNAc(b1-2)Man(a1-3)[Gal(b1-4)GlcNAc(b1-3)Gal(b1-4)GlcNAc(b1-3)Gal(b1-4)GlcNAc(b1-3)Gal(b1-4)GlcNAc(b1-2)Man(a1-6)]Man(b1-4)GlcNAc(b1-4)[Fuc(a1-6)]GlcNAc
In short: as §1

[21] = target: Gal(b1-4)GlcNAc(b1-3)Gal(b1-4)GlcNAc(b1-3)Gal(b1-4)GlcNAc(b1-3)Gal(b1-4)GlcNAc(b1-3)Gal(b1-4)GlcNAc(b1-2)Man(a1-3)[Gal(b1-4)GlcNAc(b1-3)Gal(b1-4)GlcNAc(b1-3)Gal(b1-4)GlcNAc(b1-3)Gal(b1-4)GlcNAc(b1-3)Gal(b1-4)GlcNAc(b1-2)Man(a1-6)]Man(b1-4)GlcNAc(b1-4)[Fuc(a1-6)]GlcNAc
In short: as §1

[22] = target: Gal(b1-4)GlcNAc(b1-3)Gal(b1-4)GlcNAc(b1-3)Gal(b1-4)GlcNAc(b1-3)Gal(b1-4)GlcNAc(b1-3)Gal(b1-4)GlcNAc(b1-2)[Gal(b1-4)GlcNAc(b1-3)Gal(b1-4)GlcNAc(b1-3)Gal(b1-4)GlcNAc(b1-3)Gal(b1-4)GlcNAc(b1-3)Gal(b1-4)GlcNAc(b1-6)]Man(a1-6)[Gal(b1-4)GlcNAc(b1-3)Gal(b1-4)GlcNAc(b1-3)Gal(b1-4)GlcNAc(b1-3)Gal(b1-4)GlcNAc(b1-3)Gal(b1-4)GlcNAc(b1-2)Man(a1-3)]Man(b1-4)GlcNAc(b1-4)[Fuc(a1-6)]GlcNAc
In short: as §1

[23] = target: Gal(b1-4)GlcNAc(b1-3)GalNAc
In short: as §1

Gal3S6S(b1-4)GlcNAc6S = target: Gal3S6S(b1-4)GlcNAc6S
In short: as §1

B1: AFL5 (Aspergillus fumigatus), Q4WB00 (protein)
chain: MDNFMEMTKKLGHQPELLRLRALDATYDDALEGKLVVAPLDMSEPGKKILDSGTADGTWLRNVRSKQSVPHDYYGSDVEGELFPKDPDGITYFAHSFKDPWPQQYLGFFDLVHIRGSLAGSAPEGPAPVIQNLTTLLKPGGWVQLMEMNAFSPPPNGPAMTDFAKMASEMFTGIGVGDFANNNKSMLEDAGLKNVQEKRVIVNLGKKAKPELHDQSIHGVTGPIVPLTSVARTVKSSFTGEQLDALPARVKEELETEGGQVEMIIAFGQKA
Question: B1 was tested. Which “glycan array binding signal (z-score)” value [1] did it give?
Answer: -0.31

Question: What about the “glycan array binding signal (z-score)” value [2] of the same binder?
Answer: -0.036

Question: What about the “glycan array binding signal (z-score)” value [3] of the same binder?
Answer: -0.782

Question: And the “glycan array binding signal (z-score)” value [4]?
Answer: -0.555

Question: And the “glycan array binding signal (z-score)” value [5]?
Answer: -0.252

Question: What about the “glycan array binding signal (z-score)” value [6] of the same binder?
Answer: -0.456

Question: And the “glycan array binding signal (z-score)” value [7]?
Answer: -0.109

Question: And the “glycan array binding signal (z-score)” value [8]?
Answer: -0.322

Question: What about the “glycan array binding signal (z-score)” value [9] of the same binder?
Answer: -0.258

Question: What about the “glycan array binding signal (z-score)” value [10] of the same binder?
Answer: -0.016

Question: And the “glycan array binding signal (z-score)” value (Gal(a1-3)Gal(b1-3)GlcNAc)?
Answer: -0.285

Question: And the “glycan array binding signal (z-score)” value [11]?
Answer: 21.5

Question: And the “glycan array binding signal (z-score)” value (Gal(b1-3)Gal)?
Answer: -0.063

Question: And the “glycan array binding signal (z-score)” value (Gal(b1-3)GlcNAc)?
Answer: -0.272

Question: What about the “glycan array binding signal (z-score)” value [12] of the same binder?
Answer: 1.17

Question: And the “glycan array binding signal (z-score)” value [13]?
Answer: -0.412

Question: What about the “glycan array binding signal (z-score)” value (Gal(b1-4)Gal) of the same binder?
Answer: -0.502

Question: And the “glycan array binding signal (z-score)” value [14]?
Answer: 0.004

Question: What about the “glycan array binding signal (z-score)” value [15] of the same binder?
Answer: -0.411

Question: What about the “glycan array binding signal (z-score)” value [16] of the same binder?
Answer: -0.134

Question: And the “glycan array binding signal (z-score)” value [17]?
Answer: 3.2

Question: What about the “glycan array binding signal (z-score)” value [18] of the same binder?
Answer: 1.35

Question: And the “glycan array binding signal (z-score)” value [19]?
Answer: 0.075

Question: What about the “glycan array binding signal (z-score)” value [20] of the same binder?
Answer: 1.69

Question: And the “glycan array binding signal (z-score)” value [21]?
Answer: 1.46

Question: And the “glycan array binding signal (z-score)” value [22]?
Answer: 1.6

Question: What about the “glycan array binding signal (z-score)” value [23] of the same binder?
Answer: -0.561

Question: What about the “glycan array binding signal (z-score)” value (Gal3S6S(b1-4)GlcNAc6S) of the same binder?
Answer: 0.29
